In paper PMC5540273 (PLoS ONE, 2017):

Tests used:
Conditions in all cases: concentration: 1 μM,replicates: in singlicate; n = 1
HASPIN = tested on: T1, HASPIN
T1 construct: gene GSG2

HCK = tested on: HCK
HIPK1 = tested on: HIPK1
HIPK2 = tested on: HIPK2
HIPK3 = tested on: HIPK3
HIPK4 = tested on: HIPK4
HPK1 = tested on: HPK1
HUNK = tested on: HUNK
ICK = tested on: ICK
IGF1R = tested on: IGF1R
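Note: KINOMEscan kinase panel screen.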

Structure (SMILES)	%Inh (HASPIN) [%]	%Inh (HCK) [%]	%Inh (HIPK1) [%]	%Inh (HIPK2) [%]	%Inh (HIPK3) [%]	%Inh (HIPK4) [%]	%Inh (HPK1) [%]	%Inh (HUNK) [%]	%Inh (ICK) [%]	%Inh (IGF1R) [%]
COc1cccc(OC)c1C(=O)Nc1cccc(-c2nn3ccccc3c2-c2ccnc(Nc3cccc(F)c3)n2)c1 [GSK361065]	0	30	31	0	0	84	2	15	0	7
COc1cc2nccc(Nc3ccc(Oc4ccccc4)cc3)c2cc1OC.Cl [GI261656]	29	97.6	0	0	11	0	2	9	0	0
CS(=O)c1ccc(-c2coc3ccc(-c4n[nH]c(=O)o4)cc23)cc1 (stereo not drawn)	50	0	99.6	100	99.6	93.6	1	11	29	13
CC(=O)Nc1nc2cnc(Nc3cc(NC(=O)c4cccc(CC(C)(C)C#N)c4)ccc3C)nc2s1	0	32	29	10	6	13	0	2	44	9
CC(C)S(=O)(=O)N1CCN(Cc2ccc3c(c2)nc(NC(=O)c2ccsc2)n3C[C@H](O)c2ccccc2)CC1 [GW635815]	17	37	34	20	1	0	39	0	0	29
CC(=O)Nc1ccc(-c2cc3ncnc(SCC(=O)O)c3s2)cc1	13	15	96.7	97.5	95.1	95.6	11	0	60	0
COc1cc2ncn(-c3cc(OCC4CCCCC4)c(C(N)=O)s3)c2cc1OC [GSK204559]	0	0	9	0	0	68	39	0	0	5
Cn1ccc2ncnc(Oc3ccc(NC(=O)Nc4ccnc(C(F)(F)F)c4)c(Cl)c3)c21	9	0	35	0	0	0	0	8	0	2
CCOC(=O)N1CCC(n2cnc(-c3ccc(F)cc3)c2-c2ccnc(N)n2)CC1 [SB-219952]	0	0	37	17	15	0	5	0	70	0
CC(C)c1nc(-c2cccc(NS(=O)(=O)c3ccccc3)c2)c(-c2ccnc(Nc3ccc4c(c3)CN(C)CC4)n2)s1 [GSK1649598]	0	99.7	75	58	69	93.6	88	3	36	0
CSc1nccc(-c2c(-c3ccc(F)cc3)ncn2CCCN2CCOCC2)n1.Cl [SB-217146]	0	14	40	0	8	0	0	13	0	0
O=C(Nc1cccc(Oc2ccc3nccn3n2)c1)Nc1cccc(C(F)(F)F)c1	0	27	7	33	1	17	0	22	0	3
CC(C(=O)NC1CCN(c2ccnc(Nc3ccc(F)cc3)n2)C1)c1ccc(Cl)cc1 (stereo not drawn) [GSK1379713]	30	0	0	6	0	0	49	0	0	0
COC(=O)Nc1nc2cc(Oc3ccc(NC(=O)Nc4cc(C(F)(F)F)ccc4Cl)cc3)ccc2[nH]1.Cl [GW697465]	13	0	0	0	3	86	63	17	0	0
C[C@@H](Oc1cc(-n2cnc3ccc(-c4ccncc4)cc32)sc1C(N)=O)c1ccccc1Cl [GSK483724]	87	0	33	19	59	69	64	0	45	19
Cc1ccc2c(-c3ccnc(Nc4ccc(C(F)(F)F)cc4)n3)cnn2n1 [GW819776]	12	30	89	80	79	43	0	0	66	7
Cn1ccc2ncnc(Oc3ccc(NC(=O)Nc4cncc(C(F)(F)F)c4)c(Cl)c3)c21	0	14	10	0	0	0	0	0	0	0
CC(=O)c1c(-c2ccncc2)[nH]c(-c2ccncc2)c1C [GW493036]	85	0	53	0	65	86	11	26	18	0
COc1cc(Nc2nccc(N3CCC(NC(=O)c4cccc(C#N)c4)C3)n2)cc(OC)c1OC (stereo not drawn) [GSK1379751]	8	0	0	0	3	0	45	0	0	0
CN(c1ccc2c(c1)nc(NCc1ccc(F)cc1)n2C)c1ccnc(Nc2ccc(CS(C)(=O)=O)cc2)n1.Cl [GW813244]	28	47	53	25	47	79	60	5	7	13
Cl.Cl.NC[C@H](CC1CCCCC1)NC(=O)c1ccc(-c2ccnc3[nH]ccc23)s1 [GSK1581428]	88	0	98.7	96.1	98.9	94.2	78	0	11	0
NC(=O)Nc1sc(-c2ccc(F)cc2)cc1C(N)=O [GW789449]	3	47	40	34	31	2	48	0	15	2
Cc1ccc(Nc2ccnc(Nc3ccc4c(c3)CS(=O)(=O)C4)n2)cc1O.Cl [GW579362]	0	90	26	0	28	44	62	8	28	56
CN1CCN(CCCNc2nccc(-c3c(-c4ccc(F)cc4)nn4cc(C(N)=O)ccc34)n2)CC1 [GW622475]	0	8	5	0	27	0	13	6	12	0
O=C(Nc1n[nH]c2cc(-c3ccco3)ccc12)C1CC1 [SB-737447]	0	5	39	50	31	6	3	0	66	0
CS(=O)(=O)c1cccc(CNc2nc(Nc3ccc4c(c3)[C@@H]3C[C@@H]4CNC3=O)ncc2C(F)(F)F)c1	0	0	60	34	7	33	86	0	0	89
O=C(Nc1ccccc1)c1cccc(Oc2ccc3nccn3n2)c1	15	15	0	0	0	32	0	0	63	0
CN(c1cccc(CNc2nc(Nc3ccc4c(c3)CC(=O)N4)ncc2C(F)(F)F)c1)S(C)(=O)=O	0	0	39	11	0	14	19	0	0	34
C[C@@H]1CNc2c(sc3ccc4nc(-c5ccc(O)cc5)ccc4c23)C(=O)N1	48	35	41	46	21	0	6	5	0	0
O=C(NCC1CC1)c1ccc(-c2cc(C(=O)NC3CC3)ccc2F)cc1 [GW810445]	2	10	0	0	0	12	0	56	0	0
